In PubChem BioAssay:
Activity calls are given as the source filed them. Cut-off read from the data, not from the text of the source, unless noted: active = nuclear beta-catenin stimulation mostly above about 4.2% (no sharp cut-off); inactive = mostly below about 10%.

How the values were obtained:
[1] = Wnt pathway potentiators raising nuclear beta-catenin – imaging, WNT3A-conditioned medium, mouse C2C12, NPC library, primary screen (AID 1117326); details: stronger effect = higher value; note: reference of the scale not given here
[2] = stimulators of insulin release from INS-1E, primary screen, cell-based, 5 mM glucose, NPC library (AID 1117329;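 active = compound raises insulin release from rat beta cells at 5 mM glucose, no numeric limit stated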; note: reference of the scale not given here); details: rat INS-1E insulin secretion, at 10 µM, stronger effect = higher value
[3] = growth inhibition of GSK3B-pretreated HCT116 cells – cell-based, CellTiter-Glo, 0.2 to 20 µM (AID 1117336;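 active = compounds lowering colon cancer cell viability after pretreatment blocking the GSK3B kinase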); details: HCT116 viability after GSK3B inhibitor, at 20 µM, stronger effect = higher value
[4] = inhibition of endothelial tube formation, primary screen, imaging, VEGF stimulated, CD31 staining, tube area, NPC library (AID 1117340;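 active = compound that reduces growth-factor-driven endothelial tube area in a mixed cell culture, no cutoff stated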); details: VEGF-stimulated ADSC/ECFC co-culture, at 10 µM, stronger effect = higher value
[5] = GLP1 release stimulators, primary, NCI-H716, NPC library (AID 1117341;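 active = compound raises GLP1 secretion from the human gut endocrine cells, with no numeric limit stated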; note: reference of the scale not given here); details: NCI-H716 cells, at 10 µM, stronger effect = higher value
[6] = HCT116 colon cancer cell growth inhibition, primary screen, CellTiter-Glo luminescence, NPC library (AID 1117342;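 active = compounds that lower survival of HCT116 colon cancer cells in the luminescence readout, no numeric limit stated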); details: at 20 µM (top of the series)
[7] = reduced SW480 viability measured with CellTiter-Glo, NPC library, primary (AID 1117343;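 active = compounds that lower viability of the colon cancer cells in the luminescence readout, with no numeric limit stated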); details: CellTiter-Glo luminescence; at 20 µM (top of the series)
[8] = NPC library primary testing for decreased DLD-1 cell viability via CellTiter-Glo (AID 1117346;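 active = compounds that lower survival of DLD-1 colon cancer cells in the luminescence readout, no cutoff given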); details: DLD-1 viability, CellTiter-Glo luminescence; at 20 µM (top of the series)

| Compound | nuclear beta-catenin stimulation ([1]; at 10 µM) | nuclear beta-catenin stimulation ([1]; stimulation, at 2 µM) | insulin secretion stimulation [2] | viability decrease [3] | tube area decrease [4] | GLP1 secretion stimulation [5] | inhibition of viability [6] | viability decrease (inhibition) [7] | viability decrease (inhibition) [8] |
| --- | --- | --- | --- | --- | --- | --- | --- | --- | --- |
| C[C@@H](O)[C@H]1C(=O)N2C(C(=O)[O-])=C(SC3Cn4cnc[n+]4C3)[C@H](C)[C@H]12 (some centres not stated) | -0.3% (inactive) | -2.1% | 6.4% (inactive) | -16.5% (inactive) | -9.3% (inactive) | 0.8% (inactive) | 15.4% (inactive) | -6.5% (inactive) | 5.3% (inactive) |
| CC(C)CCCC(C)CCCC(C)CCCCC(C)CCCC(C)CCCC(C)C (configuration not stated) | -1.2% (inactive) | -0.8% | -1.6% (inactive) | -26.9% (inactive) | 4.8% (inactive) | -2.5% (inactive) | -10.1% (inactive) | 22.4% (inactive) | -26.5% (inactive) |
| OCC=Cc1ccccc1 | -2.6% (inactive) | -1% | 9.1% (inactive) | -8.2% (inactive) | 0.4% (inactive) | -1.9% (inactive) | -0.4% (inactive) | -0.8% (inactive) | -7.9% (inactive) |
| O=C(CCC1CCN(Cc2ccccc2)CC1)c1ccc2c(c1)NCCCC2 | 3.2% (inactive) | 3.5% | 4.2% (inactive) | 53.5% (active) | 12.9% (inactive) | 4.3% (inactive) | 81.9% (active) | 93.9% (active) | 62.1% (active) |
| CC(C)C(=O)Nc1cccc(C2CN3CCSC3=N2)c1 (configuration not stated) | 1.5% (inactive) | 1.8% | -0.5% (inactive) | -30.9% (inactive) | -4.2% (inactive) | 5% (inactive) | 4.17% (inactive) | 13% (inactive) | -14.4% (inactive) |
| O=c1[nH]sc2cc(Cl)ccc12 | 15.5% (inactive) | 7.8% | -2.7% (inactive) | 58.1% (active) | 89.7% (active) | 45% (active) | 20.5% (inactive) | 157% (active) | 63.5% (active) |
| Cc1ccc2ccc(Cl)cc2n1 | -0.9% (inactive) | -2.1% | 1.25% (inactive) | -1.7% (inactive) | -2.2% (inactive) | -2.9% (inactive) | 2.4% (inactive) | 1.2% (inactive) | -3.7% (inactive) |
| COc1ccc(C(=O)N2CCN(CC(=O)N3CCOCC3)CC2)cc1 | 0.8% (inactive) | 5.2% | 3.1% (inactive) | 6.4% (inactive) | 2.1% (inactive) | 0.6% (inactive) | 4.3% (inactive) | -11.3% (inactive) | 3.3% (inactive) |
| CCN1CCCC1CN (configuration not stated) | 1.1% (inactive) | 1.8% | 4.8% (inactive) | 39.7% (inactive) | -0.3% (inactive) | 3.1% (inactive) | 32.2% (inactive) | 43.3% (inactive) | 12.4% (inactive) |
| O=C(O)[C@@H]1CSCN1 | 0% (inactive) | 0.2% | -2.5% (inactive) | -3.1% (inactive) | 16.2% (inactive) | -0.4% (inactive) | 3.3% (inactive) | 38.4% (inactive) | 11.6% (inactive) |
| CC(C(O)c1ccccc1)N(C)CCOC(c1ccccc1)c1ccccc1 (configuration not stated) | 4.3% (inactive) | 2.3% | 2.45% (inactive) | 77.3% (active) | 14.1% (inactive) | 7.4% (inactive) | 86.9% (active) | 133% (active) | 81.5% (active) |
| CC(C)(C)C(=O)NCCCC(=O)O | -1.1% (inactive) | 2.4% | 2.7% (inactive) | -7.9% (inactive) | 2% (inactive) | -3.9% (inactive) | -1.1% (inactive) | -0.2% (inactive) | -16.7% (inactive) |
| C=Cc1ccccc1 | -2.1% (inactive) | -0.8% | 3.5% (inactive) | -5% (inactive) | -9.4% (inactive) | -1.4% (inactive) | 6.9% (inactive) | 0.4% (inactive) | 1.7% (inactive) |
| Nc1nc(N)c(-c2ccccc2)s1 | 0.4% (inactive) | 2.2% | -2% (inactive) | -1.63% (inactive) | 16.7% (inactive) | 2.1% (inactive) | 10.2% (inactive) | 48.5% (inactive) | 2.53% (inactive) |
| Cc1cccc(C)c1NC(=O)CN1CCCC1 | -0.4% (inactive) | 0.7% | 0.6% (inactive) | 4.2% (inactive) | -6.7% (inactive) | 1.1% (inactive) | 37.9% (inactive) | 3.5% (inactive) | 2.4% (inactive) |
| CCCCCCCCCCCCCC[N+](C)(C)C | 61.2% (active) | 7.5% | -0.2% (inactive) | 101% (active) | 110% (active) | 29.7% (active) | 101% (active) | 122% (active) | 103% (active) |
| COc1cc(S(N)(=O)=O)cc(C(=O)O)c1OC | -0.6% (inactive) | 3.5% | 1.2% (inactive) | 16.8% (inactive) | -3.6% (active) | -1% (inactive) | 23.4% (inactive) | 18.9% (inactive) | -9.9% (inactive) |
| CC/C=C(\C(=O)N[C@@H]1C(=O)N2C(C(=O)OCOC(=O)C(C)(C)C)=C(COC(N)=O)CS[C@H]12)c1csc(N)n1 | -1% (inactive) | -0.1% | 1.85% (inactive) | -5.5% (inactive) | -9.6% (inactive) | -0.1% (inactive) | -6.4% (inactive) | -3.4% (inactive) | -17.7% (inactive) |
| CCc1cc2cc(OC)c(OC)cc2c(Cc2ccccc2)n1 | 7.1% (inactive) | 3.1% | 15.8% (inactive) | 46.2% (inactive) | 18.5% (inactive) | 3.6% (inactive) | 41.3% (inactive) | -9.7% (inactive) | 25.5% (inactive) |
| NC[C@H]1O[C@H](O[C@H]2[C@H](O[C@@H]3O[C@H](CO)[C@@H](O)[C@H]3O)C(O)[C@H](N)C[C@@H]2N)[C@H](N)[C@@H](O)[C@@H]1O (some centres not stated) | 0.5% (inactive) | 2.2% | 1.4% (inactive) | -14.9% (inactive) | -12.5% (inactive) | 0.7% (inactive) | 2.3% (inactive) | 0.4% (inactive) | -14.4% (inactive) |
| C[C@@H](O)[C@H]1C(=O)N2C(C(=O)O)=C([C@H]3CCCO3)S[C@H]12 | 0.5% (inactive) | 0.5% | -1.8% (inactive) | 13.8% (inactive) | -11.6% (inactive) | 1.1% (inactive) | 3.4% (inactive) | 34.6% (inactive) | 11.2% (inactive) |
| CCCC(O)C(CC)CO (configuration not stated) | -0.6% (inactive) | 1.4% | -1.8% (inactive) | -18.3% (inactive) | 16.6% (inactive) | -0.4% (inactive) | 3.33% (inactive) | 2.8% (inactive) | 2.4% (inactive) |
| NS(=O)(=O)c1cc(-c2nn[nH]n2)c(NCc2cccs2)cc1Cl | -3% (inactive) | -0.1% | 6.5% (inactive) | -3% (inactive) | -8.2% (inactive) | -0.2% (inactive) | -19.7% (inactive) | 2.3% (inactive) | -10.7% (inactive) |
| CC1(S(=O)(=O)O)CC(=O)c2ccccc2C1=O (configuration not stated) | 30.3% (inactive) | -0.2% | -0.7% (inactive) | 98.8% (active) | 54.7% (active) | 1.2% (inactive) | 99.2% (active) | 102% (active) | 102% (active) |
| Cc1c(I)c(=O)n(-c2ccccc2)n1C | -0.6% (inactive) | 0.4% | 0.4% (inactive) | -4.55% (inactive) | 1.2% (inactive) | 0.6% (inactive) | -8.9% (inactive) | 26.3% (inactive) | 33.4% (inactive) |
| CN(C)CCOC(c1ccccc1)c1ccc(Br)cc1 (configuration not stated) | 4.6% (inactive) | 5.4% | 95% (active) | -92.2% (inactive) | -4.6% (inactive) | 12.6% (inactive) | 29.9% (inactive) | 55.5% (active) | 5.7% (inactive) |
| COc1ccccc1N1CCN(CC(O)COc2cc(OC)c(OC)c(OC)c2)CC1 (configuration not stated) | 0.2% (inactive) | 0.4% | 1.5% (inactive) | 16.1% (inactive) | 56.8% (active) | 4.5% (inactive) | 20.9% (inactive) | -2.1% (inactive) | 8.5% (inactive) |
| Cc1cn([C@H]2C[C@H](F)[C@@H](CO)O2)c(=O)[nH]c1=O | 9.9% (inactive) | 3.4% | 0.2% (inactive) | -4.5% (inactive) | 20.7% (inactive) | -4.5% (inactive) | 1.4% (inactive) | -3.5% (inactive) | -8.7% (inactive) |
